Data as given in PubChem BioAssay (EPA / NIEHS).
Records with an inconclusive call do not appear. A structure can be active in one record and inactive in another. Calls of active or inactive are those of the source. How the source made its calls, unless noted: active means hit-call score of the fitted dose curve at least 0.9, where 1 is the maximum; inconclusive means response in the unintended direction; inactive means score below 0.9.

What was measured:
[1] = ATG_AP_2_CIS: Attagene CIS-FACTORIAL HepG2 Assay for human Activator Protein 2 (AP-2) (AID 2282932; active means hit-call score of the fitted dose curve at least 0.9, where 1 is the maximum; inactive means score below 0.9); conditions: HepG2 AP-2 cis-reporter, Attagene transcription factor profiling; actives raise or lower the signal
Procedure, shortened: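 Cells (HepG2) transfected with promoter-driven reporter constructs, treated 24 h. Total RNA reverse-transcribed, reporter cDNA PCR-amplified, FAM-labelled by primer extension, digested, resolved by capillary electrophoresis. Activity fitted both directions versus DMSO.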

[2] = ATG_M_61_CIS: Attagene CIS-FACTORIAL HepG2 Assay for M61 Transcription Factor (Internal Marker) (AID 2282937; active means hit-call score of the fitted dose curve at least 0.9, where 1 is the maximum; inactive means score below 0.9); conditions: HepG2 Attagene CIS-FACTORIAL M61 internal marker reporter; actives raise or lower the signal
Procedure, shortened: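 HepG2 cells transiently transfected with cis-element-driven multiple reporter transcription units, dosed for 24 h. Reporter mRNA measured by RT-PCR, 6-FAM primer-extension labelling, HpaI digestion and capillary electrophoresis; bidirectional fit versus DMSO baseline.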

[3] = ATG_GLI_CIS: Attagene CIS-FACTORIAL HepG2 Assay for human Zinc Finger Protein GLI1 (AID 2282945; active means hit-call score of the fitted dose curve at least 0.9, where 1 is the maximum; inactive means score below 0.9); conditions: HepG2, Attagene cis-factorial reporter mRNA, GLI element; actives raise or lower the signal
Procedure, shortened: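 HepG2 cells transiently transfected with cis-promoter multiplexed reporter units report endogenous transcription factor activity. After 24 h chemical exposure, reporter mRNA was quantified by RT-PCR, 6-FAM labelling, HpaI digestion and capillary electrophoresis, with bidirectional fitting against DMSO.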

[4] = ATG_PXRE_CIS: Attagene CIS-FACTORIAL HepG2 Assay for human Pregnane X Receptor Element (PXRE) (AID 2282957; active means hit-call score of the fitted dose curve at least 0.9, where 1 is the maximum; inactive means score below 0.9); conditions: HepG2 Attagene CIS-FACTORIAL PXRE reporter, mRNA; actives raise or lower the signal
Procedure, shortened: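 Using HepG2 transfected with multiple reporter transcription units, endogenous factor-driven transcription was scored as reporter mRNA after 24 h exposure.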

[5] = target: human Peroxisome Proliferator-activated Receptor alpha (PPARa), PPARA (gene 5465) (UniProt Q07869); test: ATG_PPARa_TRANS: Attagene TRANS-FACTORIAL HepG2 Assay for human Peroxisome Proliferator-activated Receptor alpha (PPARa) (AID 2283001);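 on AC50: potency for gain of reporter signal over DMSO so agonist or activator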
human Peroxisome Proliferator-activated Receptor alpha (PPARa), PPARA (gene 5465), sequence (Q07869 whole entry, looked up): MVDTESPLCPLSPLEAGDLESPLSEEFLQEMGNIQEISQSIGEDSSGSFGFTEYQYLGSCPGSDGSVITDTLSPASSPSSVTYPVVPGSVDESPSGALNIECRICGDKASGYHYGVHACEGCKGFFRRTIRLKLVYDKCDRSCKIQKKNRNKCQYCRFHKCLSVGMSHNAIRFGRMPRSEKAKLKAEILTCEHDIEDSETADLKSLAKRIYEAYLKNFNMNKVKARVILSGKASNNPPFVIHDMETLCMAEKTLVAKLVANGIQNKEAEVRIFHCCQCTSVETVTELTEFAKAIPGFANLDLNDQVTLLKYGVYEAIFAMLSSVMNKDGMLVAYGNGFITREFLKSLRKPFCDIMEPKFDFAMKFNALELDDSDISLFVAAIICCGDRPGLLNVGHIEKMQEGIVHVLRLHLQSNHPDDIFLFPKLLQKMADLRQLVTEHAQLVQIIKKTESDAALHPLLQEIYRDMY
Procedure, shortened: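 Cells (HepG2) are transfected with multiple reporter transcription units, exposed to chemical for 24 h, then total RNA is reverse-transcribed and amplified. Labelled products are quantified by capillary electrophoresis; induction is referenced to DMSO.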

[6] = target: Cellular tumor antigen p53 (Homo sapiens) (UniProt P04637); test: TOX21_p53_BLA_p2_ratio: Tox21 HCT-116 p53 Agonism Beta-lactamase Assay, Ratio, Phase 2 (AID 2283592)
Cellular tumor antigen p53 (Homo sapiens), sequence (P04637 whole entry, looked up): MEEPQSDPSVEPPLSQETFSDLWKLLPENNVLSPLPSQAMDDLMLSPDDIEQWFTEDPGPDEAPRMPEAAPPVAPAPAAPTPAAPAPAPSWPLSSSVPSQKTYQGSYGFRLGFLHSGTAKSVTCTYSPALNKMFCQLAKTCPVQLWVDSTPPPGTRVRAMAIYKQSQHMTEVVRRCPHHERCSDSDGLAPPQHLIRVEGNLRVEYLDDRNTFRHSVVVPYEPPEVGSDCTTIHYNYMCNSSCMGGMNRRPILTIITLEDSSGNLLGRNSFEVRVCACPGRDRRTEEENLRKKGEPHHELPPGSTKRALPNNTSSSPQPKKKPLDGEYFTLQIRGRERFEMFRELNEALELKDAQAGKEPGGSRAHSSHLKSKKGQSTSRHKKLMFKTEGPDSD
Procedure, shortened: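 Plated HCT116 p53-bla cells (4000/well) received compound after 5 h, then 16 h at 37C/5% CO2. CCF4-AM added, 2 h RT. Ratio of 460 to 530 nm emission taken as the p53 reporter signal.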

[7] = target: Cellular tumor antigen p53 (Homo sapiens) (UniProt P04637); test: TOX21_p53_BLA_p3_ratio: Tox21 HCT-116 p53 Agonism Beta-lactamase Assay, Ratio, Phase 3 (AID 2283596)
Procedure, shortened: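 Cells were seeded at 4000/well, rested 5 h at 37C, then dosed with DMSO compound solutions (217-fold dilution) for 16 h. CCF4-AM substrate was loaded for 2 h at room temperature, and the 460/530 nm emission ratio was fitted for gain of signal versus DMSO.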

[8] = target: Cellular tumor antigen p53 (Homo sapiens) (UniProt P04637); test: TOX21_p53_BLA_p5_ratio: Tox21 HCT-116 p53 Agonism Beta-lactamase Assay, Ratio, Phase 5 (AID 2283599)
Procedure, shortened: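 HCT-116 cells carrying a p53-inducible beta-lactamase reporter were seeded at 4000 cells/well and dosed after 5 h with compound in DMSO (217-fold dilution). After 16 h at 37C, CCF4-AM substrate was added for 2 h, and the 460/530 nm emission ratio was scored as gain-of-signal versus DMSO.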

[9] = TOX21_p53_BLA_p5_viability: Viability Assessment in the Tox21 HCT-116 p53 Agonism Beta-lactamase Assay, Phase 5 (AID 2283600)
Procedure, shortened: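 Workflow: seed 4000 cells per well, wait 5 h, add compounds (DMSO, 217-fold dilution), incubate 16 h, load CCF4-AM 2 h, add CellTiter-Glo, read luminescence after 30 min.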

[10] = target: Cellular tumor antigen p53 (Homo sapiens) (UniProt P04637); test: TOX21_p53_BLA_p4_ratio: Tox21 HCT-116 p53 Agonism Beta-lactamase Assay, Ratio, Phase 4 (AID 2283601)
Procedure, shortened: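 HCT116 cells carrying an inducible beta-lactamase reporter were plated at 4000 cells/well, rested 5 h, then exposed to compounds in DMSO (217-fold dilution) for 16 h at 37C. CCF4-AM substrate was loaded 2 h at room temperature; 460/530 nm emission ratio scored gain-of-signal versus DMSO.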

[11] = target: Aryl hydrocarbon receptor (Homo sapiens) (UniProt P35869); test: ATG_Ahr_CIS: Attagene CIS-FACTORIAL HepG2 Assay for human Aryl Hydrocarbon Receptor (Ahr) (AID 2282930; active means hit-call score of the fitted dose curve at least 0.9, where 1 is the maximum; inactive means score below 0.9); conditions: HepG2 AhR cis-factorial reporter transcription; actives raise or lower the signal
Aryl hydrocarbon receptor (Homo sapiens), sequence (P35869 whole entry, looked up): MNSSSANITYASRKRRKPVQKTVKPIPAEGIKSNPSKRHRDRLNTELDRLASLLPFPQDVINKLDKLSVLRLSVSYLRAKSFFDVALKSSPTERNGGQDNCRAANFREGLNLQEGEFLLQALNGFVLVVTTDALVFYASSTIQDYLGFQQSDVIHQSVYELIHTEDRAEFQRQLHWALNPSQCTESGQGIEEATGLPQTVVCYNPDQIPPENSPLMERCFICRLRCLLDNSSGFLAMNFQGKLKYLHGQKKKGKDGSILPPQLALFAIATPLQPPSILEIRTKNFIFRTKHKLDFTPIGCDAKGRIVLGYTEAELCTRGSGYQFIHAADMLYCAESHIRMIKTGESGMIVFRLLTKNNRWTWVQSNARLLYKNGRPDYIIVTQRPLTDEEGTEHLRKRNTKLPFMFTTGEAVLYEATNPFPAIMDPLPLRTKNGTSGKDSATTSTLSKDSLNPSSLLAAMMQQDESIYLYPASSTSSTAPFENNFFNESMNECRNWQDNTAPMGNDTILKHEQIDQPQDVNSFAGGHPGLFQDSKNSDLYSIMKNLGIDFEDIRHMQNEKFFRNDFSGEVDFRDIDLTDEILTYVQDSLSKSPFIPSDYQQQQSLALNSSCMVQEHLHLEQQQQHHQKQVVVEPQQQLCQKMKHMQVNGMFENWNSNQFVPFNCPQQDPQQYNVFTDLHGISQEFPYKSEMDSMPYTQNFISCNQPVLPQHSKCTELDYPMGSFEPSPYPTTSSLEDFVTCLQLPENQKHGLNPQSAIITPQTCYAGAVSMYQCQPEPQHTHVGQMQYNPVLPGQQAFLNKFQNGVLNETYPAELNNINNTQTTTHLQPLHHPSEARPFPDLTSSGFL
Procedure, shortened: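 Values derive from bidirectional fitting against DMSO negative control. Underlying signal: cis-element reporter mRNA in transiently transfected HepG2, harvested 24 h post-dose and measured by RT-PCR plus capillary electrophoresis.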

[12] = target: Transcription factor E2F1 (Homo sapiens) (UniProt Q01094); test: ATG_E2F_CIS: Attagene CIS-FACTORIAL HepG2 Assay for human E2F Transcription Factor 1 (AID 2282935; active means hit-call score of the fitted dose curve at least 0.9, where 1 is the maximum; inactive means score below 0.9); conditions: HepG2 Attagene cis-reporter, E2F reporter RNA transcripts; actives raise or lower the signal
Transcription factor E2F1 (Homo sapiens), sequence (Q01094 whole entry, looked up): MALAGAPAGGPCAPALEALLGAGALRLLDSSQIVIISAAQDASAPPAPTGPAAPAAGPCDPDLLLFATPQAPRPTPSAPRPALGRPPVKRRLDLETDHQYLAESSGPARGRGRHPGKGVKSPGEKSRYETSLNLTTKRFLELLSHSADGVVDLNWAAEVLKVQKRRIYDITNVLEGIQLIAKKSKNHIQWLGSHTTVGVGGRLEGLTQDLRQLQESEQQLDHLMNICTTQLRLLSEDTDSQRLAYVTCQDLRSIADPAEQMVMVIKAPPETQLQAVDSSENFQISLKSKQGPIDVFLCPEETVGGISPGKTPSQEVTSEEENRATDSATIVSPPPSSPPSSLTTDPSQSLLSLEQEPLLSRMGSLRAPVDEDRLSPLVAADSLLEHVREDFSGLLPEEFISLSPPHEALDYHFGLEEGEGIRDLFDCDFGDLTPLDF
Procedure, shortened: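 First, HepG2 cells were transfected with reporter transcription units. Next, they were dosed for 24 h. Then RNA was isolated, converted to cDNA, PCR-amplified, FAM-labeled, HpaI-digested and analyzed by capillary electrophoresis.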

[13] = ATG_PPRE_CIS: Attagene CIS-FACTORIAL HepG2 Assay for human Peroxisome Proliferator-activated Response Element (PPRE) (AID 2282958; active means hit-call score of the fitted dose curve at least 0.9, where 1 is the maximum; inactive means score below 0.9); conditions: HepG2 PPRE cis-element reporter, Attagene transcription factor profiling; actives raise or lower the signal
Procedure, shortened: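 HepG2 cells transiently transfected with multiplexed cis-element reporter units measure endogenous transcription factor activity. After 24 h compound exposure, reporter mRNA is quantified by RT-PCR, 6-FAM labeling, HpaI digestion and capillary electrophoresis; bidirectional fits are made against DMSO baseline.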

[14] = ATG_SREBP_CIS: Attagene CIS-FACTORIAL HepG2 Assay for human Sterol Regulatory Element Binding (SREBP) (AID 2282962; active means hit-call score of the fitted dose curve at least 0.9, where 1 is the maximum; inactive means score below 0.9); conditions: HepG2 Attagene cis-factorial SREBP reporter, mRNA; actives raise or lower the signal
Procedure, shortened: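 Endogenous factor activity is measured in HepG2 through multiplexed reporter units under cis-element control. Following a 24 h incubation, reporter transcripts are reverse-transcribed, PCR-amplified and sized by capillary electrophoresis; activity is fitted in both directions relative to DMSO.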

[15] = ATG_Oct_MLP_CIS: Attagene CIS-FACTORIAL HepG2 Assay for human Octamer-Binding Transcription Factor (Oct) (AID 2282993; active means hit-call score of the fitted dose curve at least 0.9, where 1 is the maximum; inactive means score below 0.9); conditions: HepG2 Attagene cis-factorial Oct reporter, mRNA; actives raise or lower the signal
Procedure, shortened: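 Read-out: reporter mRNA via RT-PCR plus capillary electrophoresis of 6-FAM-labelled fragments. Transiently transfected HepG2, 24 h exposure, endogenous TF activity on cis elements. Gain or loss of signal fitted relative to DMSO.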

[16] = target: Peroxisome proliferator-activated receptor gamma (Homo sapiens) (UniProt P37231); test: ATG_PPARg_TRANS: Attagene TRANS-FACTORIAL HepG2 Assay for human Peroxisome Proliferator-activated Receptor-gamma (PPARg) (AID 2283007)
Peroxisome proliferator-activated receptor gamma (Homo sapiens), sequence (P37231 whole entry, looked up, the tested form may be a part): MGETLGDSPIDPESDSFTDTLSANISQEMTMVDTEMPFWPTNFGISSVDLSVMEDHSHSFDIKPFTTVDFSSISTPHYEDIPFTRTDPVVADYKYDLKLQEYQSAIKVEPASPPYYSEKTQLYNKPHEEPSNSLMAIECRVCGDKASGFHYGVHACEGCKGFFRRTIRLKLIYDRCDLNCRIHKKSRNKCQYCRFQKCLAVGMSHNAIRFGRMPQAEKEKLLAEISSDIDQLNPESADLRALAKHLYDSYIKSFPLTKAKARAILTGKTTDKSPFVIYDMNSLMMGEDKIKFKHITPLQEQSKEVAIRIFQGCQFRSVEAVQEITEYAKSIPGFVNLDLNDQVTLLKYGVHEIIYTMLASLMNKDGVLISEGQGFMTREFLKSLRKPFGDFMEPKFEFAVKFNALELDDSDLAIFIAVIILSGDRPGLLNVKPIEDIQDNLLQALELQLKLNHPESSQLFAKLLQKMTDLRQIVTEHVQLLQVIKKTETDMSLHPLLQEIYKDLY
Procedure, shortened: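 HepG2 cells transiently transfected with multiplexed GAL4-UAS reporter units and exogenous chimeric NR-Gal4 proteins; reporter mRNA quantified after 24 h compound exposure by RT-PCR, fluorescent labelling, HpaI digestion and capillary electrophoresis; gain-of-signal fitted versus DMSO baseline.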

[17] = target: Retinoic acid receptor RXR-alpha (Homo sapiens) (UniProt P19793); test: ATG_RXRa_TRANS: Attagene TRANS-FACTORIAL HepG2 Assay for human Retinoid X Receptor alpha (RXRa) (AID 2283012)
Retinoic acid receptor RXR-alpha (Homo sapiens), sequence (P19793 whole entry, looked up, the tested form may be a part): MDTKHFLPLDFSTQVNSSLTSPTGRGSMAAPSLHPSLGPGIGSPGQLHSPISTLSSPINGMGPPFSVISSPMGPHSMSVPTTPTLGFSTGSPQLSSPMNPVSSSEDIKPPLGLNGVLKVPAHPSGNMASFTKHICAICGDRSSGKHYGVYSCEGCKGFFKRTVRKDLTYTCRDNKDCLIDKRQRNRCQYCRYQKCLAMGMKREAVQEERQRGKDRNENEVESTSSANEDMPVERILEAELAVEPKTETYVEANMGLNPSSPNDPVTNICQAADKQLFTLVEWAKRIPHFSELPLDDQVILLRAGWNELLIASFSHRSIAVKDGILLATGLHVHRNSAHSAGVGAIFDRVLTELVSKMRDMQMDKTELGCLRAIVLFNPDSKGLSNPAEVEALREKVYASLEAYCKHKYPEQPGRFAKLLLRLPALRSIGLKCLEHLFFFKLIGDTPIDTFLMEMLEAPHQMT
Procedure, shortened: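 Measures exogenous chimeric NR-GAL4 activity in transfected HepG2 liver cells after 24 h of dosing. Induced reporter mRNA was detected by RT-PCR with capillary electrophoresis, and gain of signal was analysed against DMSO.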

[18] = ATG_PBREM_CIS: Attagene CIS-FACTORIAL HepG2 Assay for human Phenobarbital-responsive Enhancer Module (PBREM) (AID 2282955; active means hit-call score of the fitted dose curve at least 0.9, where 1 is the maximum; inactive means score below 0.9); conditions: HepG2 PBREM cis-reporter, Attagene multiplexed transcription; actives raise or lower the signal
Procedure, shortened: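 HepG2 cells transiently transfected with multiple cis-regulated reporter transcription units; endogenous factor activity at the PBREM element measured as reporter mRNA 24 h after dosing, via RT-PCR and capillary electrophoresis of fluorescent fragments; bidirectional fitting versus DMSO.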

[19] = target: human Thyroid Receptor alpha (THRa1), THRA (gene 7067) (UniProt P10827); test: ATG_THRa1_TRANS: Attagene TRANS-FACTORIAL HepG2 Assay for human Thyroid Receptor alpha (THRa1) (AID 2283014)
human Thyroid Receptor alpha (THRa1), THRA (gene 7067), sequence (P10827 whole entry, looked up, the tested form may be a part): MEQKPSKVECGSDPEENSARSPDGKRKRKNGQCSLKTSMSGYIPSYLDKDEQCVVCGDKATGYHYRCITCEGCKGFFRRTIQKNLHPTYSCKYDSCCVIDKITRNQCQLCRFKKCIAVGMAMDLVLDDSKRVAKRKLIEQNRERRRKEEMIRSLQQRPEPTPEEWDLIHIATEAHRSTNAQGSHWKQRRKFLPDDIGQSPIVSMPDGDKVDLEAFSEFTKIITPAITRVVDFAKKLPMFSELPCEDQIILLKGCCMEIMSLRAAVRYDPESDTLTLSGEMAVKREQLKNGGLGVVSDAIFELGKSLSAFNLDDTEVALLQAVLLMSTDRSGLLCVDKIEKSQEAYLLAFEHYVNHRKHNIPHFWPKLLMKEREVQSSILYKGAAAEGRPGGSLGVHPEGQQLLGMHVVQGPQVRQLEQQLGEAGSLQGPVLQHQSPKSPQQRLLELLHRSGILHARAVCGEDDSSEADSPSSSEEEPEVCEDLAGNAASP
Procedure, shortened: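 Reporter transcript induction, read by capillary electrophoresis of 6-FAM-labelled RT-PCR products, reflects activity of a transfected THRa1-Gal4 fusion in HepG2 liver cells. Cells were dosed for 24 h; activity was fitted in the positive direction against DMSO.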

[20] = ACEA_ER_AUC_viability: ACEA Biosciences xCELLigence Real-Time Cell Analysis on Estrogen Receptor Agonism for Viability (AID 2283782);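 further: hit means loss of impedance signal meaning reduced cell growth or viability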
Procedure, shortened: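 Continuous-exposure impedance cell analysis uses T-47D cells in charcoal-stripped serum, eight 1:4 dilutions topping at 100 uM final, biological duplicate. Area under the growth curve at 80 h is fitted against DMSO baseline.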

[N-]=[N+]=CC(=O)OC[C@H](N)C(=O)O
outcome [1]: inactive | outcome [2]: inactive | outcome [3]: inactive | AC50 [4]: 26 µM (active) | outcome [5]: inactive | outcome [6]: inactive | outcome [7]: inactive | outcome [8]: inactive | outcome [9]: inactive | outcome [10]: inactive

CCc1cc(C)cc(CC)c1-c1c(OC(=O)C(C)(C)C)n2n(c1=O)CCOCC2
outcome [11]: inactive | AC50 [12]: 25.8 µM (active) | outcome [3]: inactive | outcome [13]: inactive | outcome [14]: inactive | outcome [15]: inactive | outcome [16]: inactive | outcome [17]: inactive

O=C1Nc2ccc(Cl)cc2C(c2ccccc2)=NC1O (centres undefined)
outcome [11]: inactive | outcome [1]: inactive | outcome [2]: inactive | outcome [3]: inactive | outcome [18]: inactive | outcome [13]: inactive | outcome [14]: inactive | outcome [5]: inactive | outcome [16]: inactive | outcome [17]: inactive | outcome [19]: inactive | outcome [6]: inactive | outcome [7]: inactive | AC50 [8]: 77.3 µM (active) | outcome [8]: inactive | outcome [9]: inactive | AC50 [10]: 86.7 µM (active) | outcome [10]: inactive

CCC(C)(C)O
outcome [11]: inactive | outcome [1]: inactive | outcome [2]: inactive | outcome [3]: inactive | outcome [18]: inactive | outcome [4]: inactive | outcome [13]: inactive | outcome [15]: inactive | outcome [20]: inactive

N#Cc1cc(I)c(O)c(I)c1
outcome [11]: inactive | outcome [1]: inactive | outcome [12]: inactive | outcome [2]: inactive | outcome [3]: inactive | outcome [18]: inactive | outcome [4]: inactive | AC50 [13]: 29.1 µM (active) | AC50 [5]: 8.29 µM (active) | AC50 [16]: 10.7 µM (active) | outcome [17]: inactive | outcome [19]: inactive | AC50 [6]: 9.91 µM (active) | AC50 [7]: 6.09 µM (active) | AC50 [8]: 55.8 µM (active) | outcome [9]: inactive | AC50 [10]: 13.9 µM (active)

Cc1ncc(C[n+]2csc(CCO)c2C)c(N)n1
outcome [11]: inactive | outcome [1]: inactive | outcome [3]: inactive | outcome [18]: inactive | outcome [4]: inactive | outcome [13]: inactive | outcome [14]: inactive | outcome [15]: inactive | outcome [16]: inactive | outcome [6]: inactive | outcome [7]: inactive | outcome [8]: inactive | outcome [9]: inactive | outcome [10]: inactive | outcome [20]: inactive

C=CC(=O)OCC(CC)CCCC (centres undefined)
outcome [11]: inactive | outcome [12]: inactive | outcome [2]: inactive | outcome [3]: inactive | outcome [18]: inactive | outcome [4]: inactive | outcome [13]: inactive | outcome [14]: inactive | outcome [5]: inactive | outcome [16]: inactive | outcome [17]: inactive | outcome [6]: inactive | outcome [7]: inactive | outcome [8]: inactive | outcome [9]: inactive | outcome [10]: inactive | outcome [20]: inactive
